Results filed as inconclusive are left out. The source made the active and inactive calls. Calls follow the shape of the dose curve; as a rule, active = well fitted curve in the direction sought with a large enough effect; inconclusive = small, poorly fitted or top-dose-only effect, or another doubt; inactive = no such curve, though single readings can be large; an effect the other way counts as inactive or inconclusive.
Assays:
[1] = qHTS of pediatric cancer cell lines to identify multiple opportunities for drug repurposing: Confirmatory screen for TC32 cells (AID 1347118);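 also: potency is read from the fitted curve at half-maximal effect; cells exposed to compound for 48 h before the read; nearly all actives have a fitted effect of over 65% in size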
How it was run: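 TC32 cells, 500-1,000/well in growth medium, compound-treated 48 h at 37 °C; viability from CellTiter-Glo luminescence. Primary screen: MIPE 11-point (0.78 nM–46 µM final), NPC 8-point (0.59 nM–46 µM final); confirmatory at 11-point dilutions.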

[2] = qHTS of pediatric cancer cell lines to identify multiple opportunities for drug repurposing: Confirmatory screen for MG 63 (6-TG R) cells (AID 1347119); also: nearly all actives have a fitted effect of over 55% in size; also: potency is read from the fitted curve at half-maximal effect
How it was run: (§1)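 Cells (500-1,000/well) rested 5 h, then received compounds for 48 h; metabolically active cells were measured by CellTiter-Glo luminescence. Final concentrations spanned up to 46 µM (MIPE, 11-point) or 0.59 nM-46 µM (NPC, 8-point) in primary screens, 11-point in follow-ups.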

[3] = qHTS of pediatric cancer cell lines to identify multiple opportunities for drug repurposing: Confirmatory screen for control Hh wild type fibroblast cells (AID 1347121); also: nearly all actives have a fitted effect of over 70% in size; also: potency is read from the fitted curve at half-maximal effect
How it was run: as §1

[4] = qHTS of pediatric cancer cell lines to identify multiple opportunities for drug repurposing: Confirmatory screen for RD cells (AID 1347124);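 also: cells exposed to compound for 48 h before viability readout; nearly all actives have a fitted effect of over 65% in size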; also: potency is read from the fitted curve at half-maximal effect
How it was run: as §1

[5] = qHTS of pediatric cancer cell lines to identify multiple opportunities for drug repurposing: Confirmatory screen for Rh18 cells (AID 1347125); also: nearly all actives have a fitted effect of over 55% in size; also: potency is read from the fitted curve at half-maximal effect
How it was run: as §1

[6] = qHTS of pediatric cancer cell lines to identify multiple opportunities for drug repurposing: Confirmatory screen for Saos-2 cells (AID 1347127); also: nearly all actives have a fitted effect of over 60% in size; also: potency is read from the fitted curve at half-maximal effect
How it was run: as §1

[7] = qHTS of pediatric cancer cell lines to identify multiple opportunities for drug repurposing: Confirmatory screen for OHS-50 cells (AID 1347128);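 also: compound exposure lasted 48 h at 37 degrees C; nearly all actives have a fitted effect of over 55% in size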; also: potency is read from the fitted curve at half-maximal effect
How it was run: as §1

[8] = qHTS of pediatric cancer cell lines to identify multiple opportunities for drug repurposing: Confirmatory screen for SK-N-SH cells (AID 1347129);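 also: cells exposed to compound for 48 h before viability read; nearly all actives have a fitted effect of over 60% in size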; also: potency is read from the fitted curve at half-maximal effect
How it was run: as §1

[9] = qHTS of pediatric cancer cell lines to identify multiple opportunities for drug repurposing: Confirmatory screen for U-2 OS cells (AID 1347122); also: nearly all actives have a fitted effect of over 65% in size; also: potency is read from the fitted curve at half-maximal effect
How it was run: as §1

[10] = qHTS of pediatric cancer cell lines to identify multiple opportunities for drug repurposing: Confirmatory screen for Rh41 cells (AID 1347123);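 also: 48 h compound exposure; nearly all actives have a fitted effect of over 60% in size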; also: potency is read from the fitted curve at half-maximal effect
How it was run: as §1

[11] = qHTS of pediatric cancer cell lines to identify multiple opportunities for drug repurposing: Confirmatory screen for Rh30 cells (AID 1347126); also: nearly all actives have a fitted effect of over 55% in size; also: potency is read from the fitted curve at half-maximal effect
How it was run: as §1

[12] = test system: Zika virus NS2B-NS3 protease; test: Primary screen GU AMC qHTS for Zika virus inhibitors (AID 1347154); also: nearly all actives have a fitted effect of over 70% in size; also: potency is read from the fitted curve at half-maximal effect
How it was run: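 Fluorogenic AMC-substrate cleavage by noncovalent NS2B-NS3 protease complex (25 nM, pH 8.0 Tris buffer with Tween 20) followed for 15 minutes at room temperature (~20% conversion). Percent inhibition from ex340/em450 signal change, fitted by 4-parameter Hill equation.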

[13] = molecular target: Furin (Homo sapiens) (UniProt P09958); test: Furin counterscreen qHTS for Zika virus inhibitors (AID 1347149); also: potency is read from the fitted curve at half-maximal effect; nearly all actives have a fitted effect of over 70% in size
Chain of Furin (Homo sapiens) (P09958 whole entry, looked up): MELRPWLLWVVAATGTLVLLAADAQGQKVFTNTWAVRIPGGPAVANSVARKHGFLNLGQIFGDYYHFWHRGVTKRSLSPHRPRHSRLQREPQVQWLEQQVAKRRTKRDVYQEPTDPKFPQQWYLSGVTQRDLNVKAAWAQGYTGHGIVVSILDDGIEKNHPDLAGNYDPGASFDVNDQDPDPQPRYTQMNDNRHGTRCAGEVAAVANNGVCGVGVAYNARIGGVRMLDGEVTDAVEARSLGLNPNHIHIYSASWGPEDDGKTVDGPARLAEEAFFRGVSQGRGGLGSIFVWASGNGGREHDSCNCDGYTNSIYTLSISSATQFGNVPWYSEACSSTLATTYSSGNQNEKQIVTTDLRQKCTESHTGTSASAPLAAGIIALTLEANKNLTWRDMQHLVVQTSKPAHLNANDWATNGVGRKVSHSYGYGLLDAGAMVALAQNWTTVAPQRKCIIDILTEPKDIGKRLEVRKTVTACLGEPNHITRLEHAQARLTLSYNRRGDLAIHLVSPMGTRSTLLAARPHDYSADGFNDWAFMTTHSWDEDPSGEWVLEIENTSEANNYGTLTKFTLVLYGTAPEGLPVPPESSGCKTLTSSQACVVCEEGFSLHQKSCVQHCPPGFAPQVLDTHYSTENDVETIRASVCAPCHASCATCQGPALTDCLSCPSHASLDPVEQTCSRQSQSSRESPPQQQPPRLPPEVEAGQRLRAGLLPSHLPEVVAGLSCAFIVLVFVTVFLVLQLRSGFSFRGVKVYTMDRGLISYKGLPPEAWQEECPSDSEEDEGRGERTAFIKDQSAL
How it was run: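 Fluorogenic cleavage of BOC-RVRR-AMC (2 microM final, Km ~15 µM) was monitored (ex 340, em 450 nm) at 37C after 15 min RT preincubation of 5 nM furin with compounds in HEPES pH 7.0 buffer with CaCl2 and Triton X-100. Percent inhibition was fitted to a 4-parameter Hill curve.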

[14] = test system: Zika virus NS2B-NS3 protease (linked construct); test: Confirmatory screen NINDS AMC qHTS for Zika virus inhibitors (AID 1347152); also: potency is read from the fitted curve at half-maximal effect; nearly all actives have a fitted effect of over 70% in size
How it was run: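 Purified NS2B-NS3 protease with NS2B hydrophilic domain linked to NS3 protease domain by flexible linker, 1 nM final in 10 mM Tris-HCl pH 8.0, 0.01% Tween 20. Compounds preincubated 15 min, room temperature; Bz-Nle-KRR-AMC 10 microM (Km 18.3 µM); 15-min fluorescence change, 4-parameter Hill fit.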

[15] = test system: Zika virus NS2B-NS3 protease (unlinked complex); test: Confirmatory screen GU AMC qHTS for Zika virus inhibitors (AID 1347153); also: nearly all actives have a fitted effect of over 70% in size
How it was run: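 Unlinked NS2B-NS3 complex (25 nM) in 10 mM Tris-HCl pH 8.0, 0.01% Tween 20 preincubated 15 min with compound, then 10 microM Bz-Nle-KRR-AMC (Km 18.3 µM). Fluorescence change over 15 min, normalized, Hill-fitted.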

Question: With `CN(C)CC(C)(C)CNc1nn2c(-c3ccccc3)nnc2cc1C1CCC1` as the molecule, how does the Potency [1] read?
Answer: 18.5 µM (active)

Question: And the Potency [2]?
Answer: inactive

Question: And the Potency [3]?
Answer: inactive

Question: And the Potency [4]?
Answer: inactive

Question: What about the Potency [5] of the same molecule?
Answer: inactive

Question: What about the Potency [6] of the same molecule?
Answer: inactive

Question: What about the Potency [7] of the same molecule?
Answer: inactive

Question: What about the Potency [8] of the same molecule?
Answer: inactive

Question: With `CC(C)CC(=O)Nc1n[nH]c2c1CN(C(=O)C1CCN(C)CC1)C2(C)C` as the molecule, how does the Potency [3] read?
Answer: inactive

Question: What about the Potency [9] of the same molecule?
Answer: 16.5 µM (active)

Question: What about the Potency [10] of the same molecule?
Answer: 1.31 µM (active)

Question: What about the Potency [4] of the same molecule?
Answer: 6.57 µM (active)

Question: And the Potency [5]?
Answer: inactive

Question: What about the Potency [11] of the same molecule?
Answer: inactive

Question: What about the Potency [7] of the same molecule?
Answer: 5.85 µM (active)

Question: What about the Potency [8] of the same molecule?
Answer: 4.18 µM (active)

Question: And the Potency [12]?
Answer: inactive

Question: Which Potency [12] does the source give for `COc1cc(C(=O)N2CCC(N3CCN(C)CC3)CC2)ccc1Nc1ncc2c(n1)N(C)c1ccccc1C(=O)N2C` here?
Answer: inactive

Question: With `CC(NCc1ccc2c(c1)nc(NC(=O)c1ccc(-c3cn[nH]c3)s1)n2CC(C)(C)O)C(C)(C)C` (configuration not stated) as the molecule, how does the Potency [2] read?
Answer: 1.31 µM (active)

Question: What about the Potency [3] of the same molecule?
Answer: 7.37 µM (active)

Question: What about the Potency [9] of the same molecule?
Answer: 0.928 µM (active)

Question: And the Potency [10]?
Answer: 0.737 µM (active)

Question: What about the Potency [4] of the same molecule?
Answer: 0.928 µM (active)

Question: And the Potency [5]?
Answer: 2.61 µM (active)

Question: And the Potency [11]?
Answer: 657 nM (active)

Question: What about the Potency [6] of the same molecule?
Answer: 0.928 µM (active)

Question: And the Potency [7]?
Answer: 0.827 µM (active)

Question: What about the Potency [8] of the same molecule?
Answer: 0.833 µM (active)

Question: Which Potency [13] does the source give for `CN1CCC(CNc2ccc3ncc(-c4cccc(OC(F)(F)F)c4)n3n2)CC1` here?
Answer: 21.5 µM (active)

Question: What about the Potency [14] of the same molecule?
Answer: 27.1 µM (active)

Question: And the Potency [12]?
Answer: 24.1 µM (active)

Question: For `CCN(CC)CCCCNc1ncc2cc(-c3cc(OC)cc(OC)c3)c(NC(=O)NC(C)(C)C)nc2n1`, which Potency [13] is on record?
Answer: 24.1 µM (active)

Question: What about the Potency [15] of the same molecule?
Answer: inactive

Question: What about the Potency [12] of the same molecule?
Answer: 21.5 µM (active)

Question: Which Potency [2] does the source give for `CC(C)(C)NC(=O)[C@H]1CN(Cc2cccnc2)CCN1C[C@@H](O)C[C@@H](Cc1ccccc1)C(=O)N[C@H]1c2ccccc2C[C@H]1O` here?
Answer: 23.3 µM (active)

Question: And the Potency [3]?
Answer: inactive

Question: What about the Potency [9] of the same molecule?
Answer: 23.3 µM (active)

Question: And the Potency [10]?
Answer: 20.8 µM (active)

Question: And the Potency [4]?
Answer: inactive

Question: What about the Potency [5] of the same molecule?
Answer: inactive

Question: What about the Potency [11] of the same molecule?
Answer: 18500 nM (active)

Question: And the Potency [8]?
Answer: inactive

Question: What about the Potency [12] of the same molecule?
Answer: inactive

Question: For `Cc1cn2cc(C(=O)N(C)CCO)cc(N[C@@H]3CCOc4cccc(C)c43)c2n1`, which Potency [12] is on record?
Answer: inactive

Question: What does the source list for `Cc1nc2ccc(CN(C)c3ccc(C(=O)N[C@@H](CCC(=O)O)C(=O)O)s3)cc2c(=O)[nH]1`?
Answer: Potency [1]: 0.0522 µM (active); Potency [9]: inactive; Potency [10]: inactive; Potency [5]: inactive; Potency [6]: inactive; Potency [7]: inactive; Potency [8]: inactive; Potency [12]: inactive

Question: With `C=CCn1c(=O)c2cnc(Nc3ccc(N4CCN(C)CC4)cc3)nc2n1-c1cccc(C(C)(C)O)n1` as the molecule, how does the Potency [2] read?
Answer: 1.31 µM (active)

Question: What about the Potency [3] of the same molecule?
Answer: inactive

Question: What about the Potency [9] of the same molecule?
Answer: 1.65 µM (active)

Question: And the Potency [10]?
Answer: 1.17 µM (active)

Question: What about the Potency [4] of the same molecule?
Answer: 0.737 µM (active)

Question: What about the Potency [6] of the same molecule?
Answer: 1.31 µM (active)

Question: And the Potency [7]?
Answer: 1.04 µM (active)

Question: And the Potency [8]?
Answer: 3.32 µM (active)

Question: With `Nc1cc(C(F)(F)F)c(-c2cc(N3CCOCC3)nc(N3CCOCC3)n2)cn1` as the molecule, how does the Potency [1] read?
Answer: 4.14 µM (active)

Question: And the Potency [2]?
Answer: 3.69 µM (active)

Question: And the Potency [9]?
Answer: 5.22 µM (active)

Question: What about the Potency [10] of the same molecule?
Answer: 5.85 µM (active)

Question: And the Potency [4]?
Answer: 5.85 µM (active)

Question: What about the Potency [11] of the same molecule?
Answer: 4140 nM (active)

Question: And the Potency [8]?
Answer: 4.69 µM (active)

Question: With `Cc1cc(N2CCOCC2)cc2[nH]c(-c3c(NC[C@@H](O)c4cccc(Cl)c4)cc[nH]c3=O)nc12` as the molecule, how does the Potency [1] read?
Answer: 0.465 µM (active)

Question: And the Potency [2]?
Answer: 0.329 µM (active)

Question: And the Potency [9]?
Answer: 7.37 µM (active)

Question: And the Potency [10]?
Answer: 0.657 µM (active)

Question: And the Potency [5]?
Answer: 3.29 µM (active)

Question: What about the Potency [11] of the same molecule?
Answer: 293 nM (active)

Question: What about the Potency [6] of the same molecule?
Answer: 3.69 µM (active)

Question: What about the Potency [7] of the same molecule?
Answer: 3.29 µM (active)

Question: What about the Potency [8] of the same molecule?
Answer: 3.72 µM (active)

Question: What about the Potency [15] of the same molecule?
Answer: inactive

— PubChem BioAssay (NCATS)
